From PubChem BioAssay AID588453 (National Center for Advancing Translational Sciences (NCATS), 2011)
About 4,000 (1%) of roughly 390,000 compounds were called active. A call without a number means that no potency is given here. About 4% were inconclusive and are not listed. Calls come from the whole dose curve; as a rule, active = well fitted inhibition curve with a large enough effect; inconclusive = small, poorly fitted or top-dose-only effect; inactive = no such curve, though single readings can be large or run the other way. For the sample, actives were picked, then their nearest neighbours and some compounds at random.

biological target: Thioredoxin reductase 1, cytoplasmic (Rattus norvegicus) (UniProt O89049); assay: qHTS Assay for Inhibitors of Mammalian Selenoprotein Thioredoxin Reductase 1 (TrxR1): qHTS; settings: recombinant rTrxR1, NADPH fluorescence consumption, selenite substrate; series mostly up to 114 µM; note: nearly all actives have a fitted effect of over 65% in size
Procedure, shortened: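 Rat TrxR1 (90 nM in the dispensed reagent) was pre-reduced with 400 uM NADPH for 5 min at room temperature, then incubated with compound for 15 min. After 400 uM selenite was added, NADPH fluorescence (Ex 340/Em 450 nm) was followed for 8 min.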
Potency is the fitted concentration of half-maximal effect.

Thioredoxin reductase 1, cytoplasmic (Rattus norvegicus), sequence (O89049 whole entry, looked up): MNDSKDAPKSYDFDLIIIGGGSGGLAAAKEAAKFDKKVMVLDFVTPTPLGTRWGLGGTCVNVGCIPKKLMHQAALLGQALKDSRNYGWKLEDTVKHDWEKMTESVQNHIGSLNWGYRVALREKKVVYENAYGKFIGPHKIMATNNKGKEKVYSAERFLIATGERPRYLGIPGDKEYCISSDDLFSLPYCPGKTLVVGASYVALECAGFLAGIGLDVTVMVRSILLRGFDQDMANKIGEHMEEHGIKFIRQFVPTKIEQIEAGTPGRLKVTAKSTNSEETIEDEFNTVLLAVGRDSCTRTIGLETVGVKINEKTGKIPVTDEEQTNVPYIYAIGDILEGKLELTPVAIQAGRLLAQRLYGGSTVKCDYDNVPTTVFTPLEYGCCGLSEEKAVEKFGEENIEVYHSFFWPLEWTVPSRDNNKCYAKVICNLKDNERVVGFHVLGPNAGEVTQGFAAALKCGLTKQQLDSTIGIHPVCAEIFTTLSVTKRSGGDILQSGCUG

Row | SMILES | Potency
1 | COC(=O)c1nc(NC(=O)c2ccccc2)n[nH]1 | 56.2 µM (active)
2 | CCCN(CCC)c1c([N+](=O)[O-])c(=O)oc2ccccc12 | inactive
3 | Cc1ccc(CNS(=O)(=O)c2ccc(-c3cc(C(F)(F)F)on3)s2)cc1 | inactive
4 | C[C@@H](NC(=O)OC(C)(C)C)c1nnc(S(=O)(=O)Cc2ccccc2)o1 | 0.316 µM (active)
5 | O=C(O)C1CC(=O)N(Cc2cccnc2)C1 (configuration not stated) | inactive
6 | COc1ccc(N2C(=O)CC(Sc3n[nH]c(-c4ccc(C)cc4)n3)C2=O)cc1 (configuration not stated) | 5.01 µM (active)
7 | COc1cccc(CNC(=O)CCc2nc(-c3ccc(C)cc3)no2)c1 | inactive
8 | Cc1ccc(NC(=O)C(=O)NCC(c2cccnc2)N2CCOCC2)cc1 (configuration not stated) | inactive
9 | COc1ccc(Cl)cc1N(C)C(=O)c1cc2c(=O)oc3ccc(C)cc3c2s1 | inactive
10 | COc1ccc(S(=O)(=O)NCC(c2ccc(N(C)C)cc2)N2CCCC2)cc1 (configuration not stated) | inactive
11 | Cc1ccc(-c2nn(-c3cccc(F)c3)cc2CNCCc2ccncc2)o1 | inactive
12 | Cc1ccccc1CN1C[C@@H]2C[C@@H](c3cn(C)nc3-c3ccccc3)N3CCC[C@@]23C1=O | 44.7 µM (active)
13 | O=c1c(NCc2cccs2)nccn1-c1ccccc1 | inactive
14 | CC(C)C[C@H](NC(=O)[C@H](O)[C@H](N)Cc1ccccc1)C(=O)O | inactive
15 | CC(C)[C@@H]1NC(=O)c2cc([N+](=O)[O-])cc(I)c2NCCC[C@@H](C(=O)NC(CC(=O)O)C(N)=O)NC(=O)[C@H](CO)NC1=O (some centres not stated) | inactive
16 | COc1ccc(-c2nc3nc(C)cc(C)n3c2Nc2c(C)cccc2C)cc1 | inactive
17 | O=C(Nc1cccnc1)c1cc2cc(Br)ccc2oc1=O | inactive
18 | OC(CBr)CN1CCCCC1 (configuration not stated) | inactive
19 | C=COC(=O)N1CCN(/[N+]([O-])=N/Oc2ccc([N+](=O)[O-])cc2[N+](=O)[O-])CC1 | 10 µM (active)
20 | COc1ccc(C(=O)COC(=O)CCCC(=O)Nc2cc(C(F)(F)F)ccc2Cl)cc1 | inactive
21 | Cc1ccc(S(=O)(=O)N(Cc2nc(-c3ccc(Cl)cc3)no2)C2CCCCC2)cc1 | inactive
22 | COc1cccc(N(CC(=O)NCCSc2ccccn2)S(C)(=O)=O)c1 | inactive
23 | O=C(NCc1ccccn1)[C@]1(C(F)(F)F)C[C@H](CCc2ccccc2)CCCO1 | inactive
24 | CCCCS(=O)(=O)c1oc(-c2cccs2)nc1S(=O)(=O)c1ccccc1 | 0.447 µM (active)
25 | Cc1ccc(/C=C/C(=O)Nc2ccc([N+](=O)[O-])c(NC(=O)/C=C/c3ccc(C)o3)c2)o1 | 25.1 µM (active)

Row | SMILES | Potency
26 | CCC1CCCCN1S(=O)(=O)c1ccc(NC(=O)c2cc(=O)c3ccccc3o2)cc1 (configuration not stated) | inactive
27 | N#Cc1cccc(CN2CCC(=O)N(CCO)CC2)c1 | inactive
28 | C=CCN1C(=O)C(O)(CC(=O)c2ccc(Cl)cc2)c2ccccc21 (configuration not stated) | 35.5 µM (active)
29 | CCCOc1ccc(N2C(=O)CC(N(CCc3ccc(S(N)(=O)=O)cc3)C(C)=O)C2=O)cc1 (configuration not stated) | inactive
30 | Cc1nc2ccc(S(=O)(=O)N(CC(=O)Nc3ccc(F)cc3)Cc3ccccc3)cc2s1 | inactive
31 | Cc1nnc(SCC(=O)NCc2cccs2)[nH]c1=O | inactive
32 | Cc1nn(-c2ccc(N3CCCCC3)nn2)c(C)c1CCC(=O)NCc1ccc(F)cc1 | inactive
33 | Cc1ccc2c(c1)N(C(=O)CCC(=O)NCc1ccccc1F)CC(C)O2 (configuration not stated) | inactive
34 | O=C(NCc1cccnc1)C(=O)NCC(c1cccnc1)N1CCN(c2ccccc2)CC1 (configuration not stated) | inactive
35 | COC(=O)c1cc(NC(=O)c2cnc(SC)nc2-c2ccccc2)cc(C(=O)OC)c1 | inactive
36 | Cn1cnc([N+](=O)[O-])c1Nc1ccccc1O | inactive
37 | CCOC(=O)Nc1ccc2c(c1)N(C(=O)CN1CCN3CCCC3C1)c1ccccc1CC2 (configuration not stated) | inactive
38 | CC1CCN(S(=O)(=O)c2ccc3c(c2)N(CC(=O)NCCc2ccccc2)C(=O)CO3)CC1 | inactive
39 | CCOc1cccc(C(=O)Nc2nnc(S(=O)(=O)N(C)c3ccc(C)cc3)s2)c1 | inactive
40 | COc1cccc(N2CCN(C3CC(=O)N(c4ccc(Cl)cc4)C3=O)CC2)c1 (configuration not stated) | inactive
41 | COc1ccc(-c2nc3sc(CCNS(=O)(=O)c4ccc(F)c(C)c4)c(C)n3n2)cc1 | inactive
42 | Cc1c(Cl)cccc1NC(=O)C1CCCN(c2ncnc3onc(C)c23)C1 (configuration not stated) | inactive
43 | CC(C)(C)OC(=O)N1CCC(c2c(C(=O)Nc3ccc4c(c3)OCO4)cnn2-c2ccccc2)CC1 | inactive
44 | Cc1ccc(C(=O)Nc2ccc3[nH]c(=O)c(=O)[nH]c3c2)cc1 | inactive
45 | Cc1cc(F)ccc1NS(=O)(=O)c1ccc(-n2cccn2)cc1 | inactive
46 | Cc1ccc(CCNC(=O)c2ccc(CS(=O)(=O)Cc3cccc(C)c3)o2)cc1 | inactive
47 | Cc1csc(NC(=O)C2CCN(S(=O)(=O)c3ccccc3)CC2)n1 | inactive
48 | O=C(Nc1ccc(Cl)cc1)c1cnn2c1NC(=C1CC1)C=C2C(F)F | inactive
49 | O=C(Nc1ccc2nc(SCCOc3ccccc3)sc2c1)c1ccco1 | inactive
50 | COc1ccc(CNC(=O)CS(=O)Cc2nc(-c3cccc(C)c3)oc2C)cc1 (configuration not stated) | inactive

Row | SMILES | Potency
51 | Cc1cccc(N2CCN(C(c3ccc(N(C)C)cc3)c3nnnn3C(C)(C)C)CC2)c1C (configuration not stated) | 11.2 µM (active)
52 | O=C(COc1ccccc1)OCc1cc(=O)n2nc(-c3cccs3)sc2n1 | inactive
53 | COc1cc(C(=O)NCC(c2ccc(Cl)cc2)N2CCOCC2)cc(OC)c1OC (configuration not stated) | inactive
54 | C/[N+]([O-])=C\c1ccc([N+](=O)[O-])o1 | 11.2 µM (active)
55 | Cc1ccc2nc(COc3cccc(NC(=O)c4ccccc4Cl)c3)cc(=O)n2c1 | inactive
56 | O=C(c1ccc(Br)cc1)N(Cc1cccs1)c1ccc(F)cc1 | inactive
57 | CC(C)(C)OC(=O)N1CCC(c2c(C(=O)NCCc3ccsc3)cnn2-c2ccc(F)cc2F)CC1 | inactive
58 | COc1ccc(CCN2C(=O)CC(N3CCC(C(N)=O)CC3)C2=O)cc1OC (configuration not stated) | 22.4 µM (active)
59 | NC(=O)C[C@@H]1NC(=O)CNC(=O)c2cc([N+](=O)[O-])cc(I)c2NCCC(C(N)=O)NC1=O (some centres not stated) | inactive
60 | Cc1nn(C)c2c1c(C(F)(F)F)cc(=O)n2C(C)C(=O)NCc1ccc(Cl)cc1 (configuration not stated) | inactive
61 | COc1cccc(NCCC(=O)c2cccc([N+](=O)[O-])c2)c1 | 20 µM (active)
62 | COc1cccc(OCCn2c(-c3ccc(Br)cc3)nc3ccccc3c2=O)c1 | inactive
63 | O=C(Nc1ccc2oc(-c3ccc(O)c(Br)c3)nc2c1)c1cc2ccccc2o1 | inactive
64 | CN(C)c1nc(N)nc(CSc2ccccn2)n1 | inactive
65 | Cc1cc(C)nc(S/C=C/C(=O)c2ccccc2)n1 | 1 µM (active)
66 | COC(=O)c1ccc(NC(=O)CCc2c(C)nc3c(c(C)nn3-c3ccc(C)cc3)c2C)cc1 | inactive
67 | COc1ccc(-c2ccc(OC)c(C3C4C=CCC(C)C4C(=O)N3Cc3ccccc3)c2)cc1C (configuration not stated) | inactive
68 | Cc1ccc(SC(=O)COc2ccc(C)c(C)c2)cc1 | 8.91 µM (active)
69 | COc1ccc2c(c1OC)C(=O)OC2Nc1nc(-c2ccccc2)cs1 (configuration not stated) | 4.47 µM (active)
70 | Oc1ccc(Cn2cc[nH]c2=S)cc1 | inactive
71 | CCc1ccc(S(=O)(=O)N/N=C\c2ccc([N+](=O)[O-])o2)cc1 | 14.1 µM (active)
72 | COc1cccc(C2CC(c3ccccc3)=NN2S(=O)(=O)c2ccccc2)c1OC (configuration not stated) | inactive
73 | CN(CCC#N)c1ccc(C=O)cc1 | inactive
74 | Cc1ccc(/C([O-])=C(/C(=S)NCc2ccco2)[n+]2ccccc2)cc1[N+](=O)[O-] | 56.2 µM (active)
75 | CC(C)(C)C1CCC(NC(=O)c2cnn3c2NC(=C2CC2)C=C3C(F)F)CC1 (configuration not stated) | inactive

Row | SMILES | Potency
76 | CCOc1ccc(OCC)c(Nc2nc3ccccc3n3nnnc23)c1 | inactive
77 | CN1CCN(C2(CNC(=O)COc3ccc(C(C)(C)C)cc3)CCCCC2)CC1 | inactive
78 | C=CC1=C(C(=O)O)N2C(=O)[C@@H](NC(=O)/C(=N/OCC(=O)O)c3csc(N)n3)[C@H]2SC1 | inactive
79 | Cc1ccccc1-c1nc(CS(=O)(=O)CC(=O)Nc2cc(Cl)cc(Cl)c2)c(C)o1 | inactive
80 | CCOC(=O)CSc1nnc(CNC(=O)c2ccco2)n1-c1ccc(F)cc1 | inactive
81 | COCCNC(=O)CSc1nc(-c2ccccc2)[nH]c1-c1ccc(C)cc1 | inactive
82 | Cc1[nH]c2ccccc2c1C(=O)C(=O)N(C)c1ccccc1 | inactive
83 | O=C(NCCCc1ccccc1)c1ccc2c(c1)sc1nc(-c3ccc(F)cc3)cn12 | inactive
84 | O=C(NNC1CC(=O)N(c2cccc(Cl)c2)C1=O)c1cccnc1 (configuration not stated) | inactive
85 | Cc1csc(NCC(=O)c2c[nH]c3ccccc23)n1 | inactive
86 | COCCNC(=O)Nc1ccc2nc(-c3ccco3)c(-c3ccco3)nc2c1 | 3.16 µM (active)
87 | CCOc1ccc(NC(=O)CCc2c(C)nn(-c3ccc(N4CCCC4)nn3)c2C)cc1 | inactive
88 | CCN1CCC(N(Cc2ccc(F)cc2)C(=O)Nc2cc(C)ccc2C)CC1 | inactive
89 | CCOc1ccc(-n2c(C)nc3c(cnn3-c3ccc(C)cc3)c2=O)cc1 | inactive
90 | CCOc1ccc(C(C)=O)cc1COC(=O)CN1C(=O)NC2(CCCC2)C1=O | 28.2 µM (active)
91 | Cc1ccc(-c2nc(=N)sn2Cc2ccccc2)cc1 | inactive
92 | O=C(Nc1nc2ccc(F)cc2s1)c1nc(SCc2ccccc2F)ncc1Cl | inactive
93 | COc1ccc(OC)c(NC(=O)CSc2nc3ccccc3nc2N2CCCCC2)c1 | inactive
94 | CC(=O)Nc1ccc(NC(=O)CSc2nnc3c4cc(Br)ccc4n(C)c3n2)cc1 | inactive
95 | COc1ccc(CN2CCNC(=O)C2CC(=O)N(C)Cc2ccccn2)cc1OC (configuration not stated) | inactive
96 | O=C(Nc1cccc(Cl)c1)c1csnn1 | inactive
97 | CCOC(=O)c1c(-c2ccc(C)cc2C)csc1NC(=O)CSc1nnnn1C | inactive
